Experimental findings from PubChem BioAssay AID1220 (Sanford-Burnham Center for Chemical Genomics, 2008) are described below.

Molecules are shown by their SMILES. The whole screen tested about 190,000 compounds, of which about 1,300 (0.68%) were called active. The sample holds actives, similar compounds and a random draw of the others, so the mix is not that of the screen. Values without a mark were called inactive. No stated cut-off is given here; in the data, active means inhibition above about 50%; inactive means the rest.

The target of this assay is Mannose-6-phosphate isomerase (Homo sapiens) (UniProt P34949). As to the kind of experiment: MPI inhibition at elevated mannose 6-phosphate – biochemical, fluorescence intensity, high mannose 6-phosphate, primary screen (AID 1220). To be noted: recombinant PMI enzyme, coupled fluorescence intensity; at 20 µM; active compounds read high.
Sequence of Mannose-6-phosphate isomerase (Homo sapiens) (P34949 whole entry, looked up): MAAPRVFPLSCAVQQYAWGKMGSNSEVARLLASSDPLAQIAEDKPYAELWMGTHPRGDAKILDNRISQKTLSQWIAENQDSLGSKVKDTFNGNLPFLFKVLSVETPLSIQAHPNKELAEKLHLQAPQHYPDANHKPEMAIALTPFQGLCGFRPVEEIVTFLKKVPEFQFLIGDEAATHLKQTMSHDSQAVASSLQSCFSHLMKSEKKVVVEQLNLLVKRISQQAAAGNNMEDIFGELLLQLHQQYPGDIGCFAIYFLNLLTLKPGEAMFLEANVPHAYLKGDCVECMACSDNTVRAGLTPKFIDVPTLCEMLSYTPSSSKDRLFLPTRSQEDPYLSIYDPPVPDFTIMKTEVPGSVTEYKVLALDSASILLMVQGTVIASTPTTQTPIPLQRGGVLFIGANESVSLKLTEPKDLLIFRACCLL
As for `Cc1ccc(SCCNC(=O)CN(c2ccc3c(c2)OCO3)S(C)(=O)=O)cc1`, the inhibition was 13.2%.
As to `CC(=O)N1CCC2(CC1)CC(=O)c1cc(OCC(=O)N3CCOCC3)ccc1O2`, the inhibition is -1.2%.
Under `CCN(CC)c1nc(-c2ccccn2)nc(-c2ccccc2)c1C#N` stands -5.4%; under `COc1cc(C(=O)Oc2cccc(C)c2)cc(OC)c1OC`, 2.4%.
To `N#Cc1ccc(OCC(=O)NCC2(N3CCCCC3)CCCCC2)cc1` belongs -10.6%.
Consider `N#CC(=C=[N-])c1nc2ccccc2nc1-[n+]1ccccc1`, for which the inhibition was 1.9%.
On to `O=C(Nc1cccc(S(=O)(=O)N2CCCCC2)c1)c1ccc(OCC2CCCO2)cc1` (configuration not stated), for which the inhibition was 2.6%.
As to `OC1CCCN(Cc2cn(Cc3ccccc3)nc2-c2cc3ccccc3o2)C1` (configuration not stated), the inhibition is 15.3%.
Under `CCCCc1ccc(NC(=S)NCCN2CCOCC2)cc1` stands -3.3%.
For the molecule `CC(=O)c1ccc2cccc3c2c1N=CN3C`, the inhibition is 55.2% (active).
For the molecule `NC(=O)c1ccccc1NC(=O)Nc1cccc2ccccc12`, the inhibition is 19%.
`COc1cc(N2CCCC2)c(OC)cc1/C=C(/C#N)c1ccc(F)cc1`: the inhibition is 54.8% (active).
Under `COc1ccc(N)cc1-n1cnnn1` stands -5.6%; under `C/C(=C\C(=S)Nc1ccccc1)Nc1cccc2ccccc12`, 60.8% (active); under `Nc1ccc(C2=Nc3cccc4cccc(c34)N2)cc1`, 23.6%.
Under `CCOC(=O)N/C(N)=N/c1nc2ccccc2s1` stands -3.7%.
Under `Cc1cc2ccccc2n1CCNC(=O)C(C)Oc1ccccc1` (configuration not stated) stands 5.6%; under `COc1ccc(CN2CCc3cc(OC)c(OC)cc3C2)cc1O`, 4.1%; under `CN(C)/N=C/c1cc([N+](=O)[O-])ccc1O`, 9.8%.
Take `Cc1nn(Cc2ccccc2)c(C)c1NC(=O)CCCn1nc(C)c([N+](=O)[O-])c1C`: the inhibition is -2.1%.
Under `COc1ccc(N/C(C)=C/C(=S)Nc2ccccc2)cc1` stands 50.1% (active).
To `Cn1cc(C2CC(c3ccccc3)=NN2C(=O)c2ccccc2)c2ccccc21` (configuration not stated) belongs 20.9%; to `COc1cccc(NC(=O)N2CCCC2C(=O)Nc2ccc3c(c2)OCCO3)c1` (configuration not stated), 7%; to `CC(C)C1C(C#N)=C(N)Oc2n[nH]c(-c3ccccc3)c21` (configuration not stated), 9%.
Under `COc1cc(NC(=O)C2CCCCC2)c2ncccc2c1` stands 4.2%; under `COCCn1c(C)cc(C(=O)COc2cccnc2[N+](=O)[O-])c1C`, 59.4% (active); under `COc1ccccc1-c1nnc(NC(=O)C(C)Sc2nncn2C)s1` (configuration not stated), -2.2%.
Regarding `Cc1cc(C)c(O)c(N)c1`, the inhibition was 61.3% (active).
To `COCCN(CCOC)c1nc(N)c2c(N)nc3c(c2c1C#N)CC(=O)N3Cc1ccc(Cl)cc1` belongs 25.1%; to `O=C(CN(C(=O)Cn1nnc(-c2ccccc2F)n1)c1cccc2c1CCCC2)NCc1ccccc1`, 28.1%; to `NC(=O)C1=C[C@H](c2csc3ccccc23)C[C@H](OCCCCO)O1`, 63.4% (active).
Regarding `C1CCCN(c2nc3nonc3nc2N2CCCCCC2)CC1`, the inhibition is -3.2%.
To `Cc1ccc(N=Cc2ccc(O)cc2O)cc1F` belongs 9.7%.
Take `CC(=O)OCCNc1cc(Sc2nc3ccccc3[nH]2)c2nonc2c1[N+](=O)[O-]`: the inhibition is 26.1%.
In the case of `CCN(CC)Cc1cc(O)c(CN(CC)CC)cc1O`, the inhibition was 54.7% (active).
Under `N#CC1(C#N)CC(C=O)=C(N)C1(C#N)CC(=O)C12CC3CC(CC(C3)C1)C2` (configuration not stated) stands 32.5%; under `CCOc1cc(N2CCOCC2)c(OCC)cc1NC(=O)COc1ccccc1[N+](=O)[O-]`, 23.9%; under `COC(=O)C1=C(C)N(CCc2ccc(OC)c(OC)c2)C(=O)/C1=C\N(C)C`, -13.2%.
To `CC(C)C1=CC(=NS(=O)(=O)c2cccc([N+](=O)[O-])c2)C=C(C(C)C)C1=O` belongs 59.4% (active); to `Oc1c(Cl)cc(Cl)cc1/C=N/c1nccs1`, -2.8%; to `Cc1ccc(-c2cnc(-c3ccncc3)o2)cc1`, -3.1%.
For the molecule `Fc1ccc(N2CCN(C3=Nc4cccc5cccc3c45)CC2)cc1`, the inhibition was 32.1%.
To `COC(=O)c1ccc(N2CCOCC2)c(F)c1` belongs -3.2%; to `Cc1ccc(-c2csc(/C(C#N)=C/Nc3ccccc3SC(F)(F)F)n2)cc1`, -3.6%.
Take `Cc1ccccc1N=Cc1cc2c(cc1O)OC(N)=C(C#N)C2c1ccccc1` (configuration not stated): the inhibition was 55% (active).
To `O=C(c1nc2ncccn2n1)N1CCN(c2ccc(F)cc2)CC1` belongs 15%.
To `O=C(COc1cccc(C(F)(F)F)c1)N1CCN(c2ccccc2O)CC1` belongs -5.8%.
To `Cc1ccc2cc(S(=O)(=O)NCCCN3CCOCC3)ccc2c1` belongs 4.1%.
Regarding `CCN(c1ccccc1)S(=O)(=O)c1ccc(Cl)c(NC(=O)COC(=O)C2CC2C)c1` (configuration not stated), the inhibition is 6.5%.
Under `COc1ccc(/C=N/c2oc(C)c(C)c2C#N)c(OC)c1` stands 51.5% (active); under `CC1(C)CC2CC(C)(CN2C(=O)C23CCC(C)(C(=O)O2)C3(C)C)C1` (configuration not stated), 9.1%; under `COc1cc(CC(=O)OCC(=O)Nc2ccc([N+](=O)[O-])cc2)cc(OC)c1OC`, 5.9%.
Under `COc1ccc(/C=N/NC(=O)c2cc(C)n(-c3ccccc3)c2C)cc1OC` stands 9.5%.
Under `O=C(CCc1ccc(S(=O)(=O)N2CCOCC2)cc1)N/N=C/c1cccc(O)c1` stands -6.2%; under `O=C(NC(=S)Nc1cccc2cnccc12)c1ccccc1`, 54.7% (active); under `Nc1c(C(=O)Nc2ccccc2F)sc2nc(-c3ccco3)ccc12`, 59.6% (active).
Consider `Cn1c(=O)c(-c2ccccc2)nc2ccccc21`, for which the inhibition was 4.9%.
Turning to `Cc1cccc(C(=O)Oc2ccccc2-c2nnco2)c1`, the inhibition was -9.6%.
To `CC/C(=N/OC(=O)c1cccc(C)c1)C(=O)c1cccs1` belongs -0.6%; to `CCCNCC1C(Oc2ccc(Cl)cc2)C(=O)N1c1ccccc1C` (configuration not stated), -6%.
For `O=C(NC1Cc2ccccc2C1)c1cc(COc2ccc(F)cc2Cl)on1`, the inhibition is -6.1%.
Under `CC(C)(Cl)C1Cc2cc3ccc(=O)oc3cc2O1` (configuration not stated) stands -9.9%.
